Measured values: the supplement of paper PMC3842684

System: P. falciparum NF54-pfs16-GFP early (I-III) stage gametocytes
Assay: relative % inhibition of viable gametocyte number; higher = more gametocytocidal
Details: 5 µM; stage: early (I-III) gametocyte; incubation 72 h
In short: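 Viable gametocytes were counted by confocal imaging as elongated GFP objects carrying MitoTracker Red signal above a cut-off, after 72 h of compound exposure (5 or 0.5 µM) at 37°C in 5% CO2 and 5% O2 and overnight staining. The NF54 pfs16-GFP gametocytes had been magnet-isolated at early (I/IIa, day 2) or late (day 8) stage and plated at 10% parasitaemia, 0.1% haematocrit in 384-well poly-D-lysine imaging plates. Relative inhibition was normalised to vehicle and positive-control wells within each plate.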

SMILES | relative % inhibition [%]
COc1ccc(CNC(=O)c2cc3c(=O)n4ccccc4nc3n(CCc3ccccc3)c2=N)cc1 | 56.6
COc1ccc(C=C2SC(Nc3ccccc3)=NC2=O)cc1 | 17.7
COc1ccc2nc(C)cc(Nc3cccc(O)c3)c2c1 | 3.08
CCOc1cccc(C(=O)Nc2ccc(-c3nc4ccccc4[nH]3)cc2)c1 | -17.2
CCOC(=O)c1cnc2c(CC)cccc2c1O | 0.0948
COc1ccccc1N1CCN(C(CNS(=O)(=O)c2ccc(Cl)cc2)c2cccnc2)CC1 (centres undefined) | 41.8
CN1CCN(c2ncnc3c2[nH]c2ccc(Cl)cc23)CC1 | 20.1
CC(Oc1ccc(NC(=O)c2cccs2)cc1)C(=O)c1ccc(Cl)cc1 (centres undefined) | 23
CCOC(=O)c1cnc2ccc(OC)cc2c1Nc1ccc(N2CCN(C)CC2)cc1 | 24.4
Cc1ccc(C(=O)c2oc3ccc4c(C)cc(=O)oc4c3c2C)cc1 | -0.0271
COc1ccc(CCn2c(=N)c(C(=O)NCc3cccnc3)cc3c(=O)n4cccc(C)c4nc32)cc1 | 70.9
CN(C)CCCNCc1ccc(-c2ccc(F)c(Cl)c2)o1 | 99.5
O=C(NNc1cc(N2CCCC2)nc(N2CCCC2)n1)c1ccccc1 | -5.49
COc1ccc(C(=O)Nc2nonc2-c2ccc(OC)c(OC)c2)cc1Cl | 31.6
CCn1nc(-c2ccc(C(=O)OC)cc2)nc2c(=O)n(C)c(=O)nc1-2 | 36.1
O=C(NC1CCN(Cc2ccccc2)CC1)c1cc(-c2ccncc2)nc2ccc(Cl)cc12 | 64.3
CCOc1c(Cl)cc(CNCC(O)c2ccccc2)cc1OC (centres undefined) | 13.9
CN1CCN(c2nc(Nc3ccc(O)cc3)nc3ccccc23)CC1 | -9.15
CCN(CC)CCCNc1ccnc2cc3ccccc3cc12 | -7.44
Cc1cc(C)c2nc(N3CCC(C(=O)NCCCN4CCC(N5CCCCC5)CC4)CC3)sc2c1 | 90.7

SMILES | relative % inhibition [%]
CNCCCNc1ccnc2cc(Cl)ccc12 | 106
CCOc1cc2c(cc1OCC)C(c1cc(OC)c(O)cc1Cl)NCC2 (centres undefined) | 100
CN(C)c1ccc(N=Cc2ccc(N3CCOCC3)cc2)cc1 | 48.6
Cc1cccc(Nc2nc(N)c3ccccc3n2)c1 | -18.1
CCOC(=O)C1=C(c2ccccc2)N=c2sc(=Cc3cc(C)n(-c4ccc(F)cc4)c3C)c(=O)n2C1c1cccc(OC)c1OC (centres undefined) | 96.5
Oc1ccc2ccccc2c1CNc1nc2ccccc2[nH]1 | 66.5
O=C(Nc1ccc(N2CCN(Cc3ccccc3)CC2)cc1)c1cccs1 | 6.41
CN(C)CCNc1cc(-c2ccccc2)nc2ccccc12 | -20.1
Cc1ccc(C)c(Cn2c(N3CCC(C(=O)NCc4cccs4)CC3)nc3ccccc32)c1 | 39.4
CCOc1cc(Cl)c(C(C)NC(=O)c2ccccc2)cc1OCC (centres undefined) | 34.5
O=C(Nc1cccc(-c2nc3ccccc3[nH]2)c1)c1cccc(NC(=O)c2ccco2)c1 | 20.8
Oc1c2c(nc3ccccc13)CCCC2 | -7.51
COc1ccc(CNC2CCN(c3ccc(NC(=O)c4cccc(Cl)c4)cc3)CC2)cc1OC | 79
Cc1ccc(CN2CCC(C(=O)Nc3ccc(-c4cc5ccccc5[nH]4)cc3)CC2)o1 | 90.5
FC(F)(F)c1cccc(Nc2nc(-c3ccccc3)nc3ncccc23)c1 | -19.6
COc1ccc(-c2nc(NC(=O)CS(=O)(=O)c3ccc(F)cc3)sc2C)cc1 | 100
OC1=C2C(=Nc3ccccc3SC2c2ccc(Br)cc2)c2ccccc21 (centres undefined) | 35.9
CCc1ccc(Nc2cc(C)nc3nc(C)nn23)cc1 | -31
Cc1ccc(-c2cc3c(SCC(=O)Nc4cc(C(F)(F)F)ccc4Cl)nccn3n2)cc1 | -12
